For assay [1], the system named is Zika virus NS2B-NS3 protease (linked construct). In words: Primary screen NINDS Rhodamine qHTS for Zika virus inhibitors (AID 1347160). Further: nearly all actives have a fitted effect of over 55% in size. Further: potency means the concentration at half of the fitted maximal effect. The method, boiled down: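 Kinetic fluorescence (Ex 480 nm, Em 540 nm) over 15 min with 1.5 microM Rhodamine110 peptide and 25 nM linked protease.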
On the technique in general: In qHTS, concentration-response curves come from the screen itself.

The nature of assay [2]: Panc-1005 Cancer Cell Toxicity qHTS against the NCATS CANVASS Library (AID 1347349). Further: nearly all actives have a fitted effect of over 60% in size. Further: potency means the concentration at half of the fitted maximal effect. The method, boiled down: (§1)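 ATP content after 72 h treatment, detected by CellTiter-Glo luminescence (15min room-temperature development), reflects cell viability. Wells contained 1000 cells and received compounds at 11 concentrations.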
A short description of assay [3]: SW1088 Cancer Cell Toxicity qHTS against the NCATS CANVASS Library (AID 1347350). Further: nearly all actives have a fitted effect of over 75% in size. Further: potency means the concentration at half of the fitted maximal effect. The method, boiled down:
as §1

Assay [4] can be described thus: COV-362 Cancer Cell Toxicity qHTS against the NCATS CANVASS Library (AID 1347352). Further: potency means the concentration at half of the fitted maximal effect. An outline of the steps: (§2)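 Cells at 1000/well were given compound 4 h after plating in an 11-point series. Viability was read by CellTiter-Glo luminescence after 72 h at 37 degrees C.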
Assay [5] in a line: A2780 Cisplatin Sensitive Ovarian Cancer Cell Toxicity qHTS against the NCATS CANVASS Library (AID 1347353). Further: nearly all actives have a fitted effect of over 60% in size. Further: potency means the concentration at half of the fitted maximal effect. The method, boiled down:
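A2780 cells, 750/well, settled 4 h at 37 °C, then treated with an 11-point compound series for 72 h. Viability was read as ATPLite luminescence after 10 min at room temperature, with bortezomib as control.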

Assay [6] is described as follows: UWB1.289-WTBRCA1 Cancer Cell Toxicity qHTS against the NCATS CANVASS Library (AID 1347354). Further: potency means the concentration at half of the fitted maximal effect. The method, boiled down:
as §2

Assay [7] in a line: HEK-293 Cancer Cell Toxicity qHTS against the NCATS CANVASS Library (AID 1347355). Further: nearly all actives have a fitted effect of over 65% in size. Further: potency means the concentration at half of the fitted maximal effect. On outcome: series mostly up to about 46 µM. An outline of the steps:
as §2

Assay [8] deals with NAD(P)H diaphorase (Clostridium kluyveri). In words: Diaphorse counterscreen qHTS: Assay Interference Panel against the NCATS CANVASS Library (AID 1347362). An outline of the steps: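 Counterscreen for coupling-enzyme interference: resorufin fluorescence from resazurin/NADH turnover, read after 5 min at room temperature. Compounds were tested over an 11-point series after 15 min dark preincubation with diaphorase in PBS-Tween.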
In general terms: Counterscreens check selectivity or assay interference.

A short description of assay [9]: KB-8-5-11 Cancer Cell Toxicity qHTS against the NCATS CANVASS Library (AID 1347364). Further: nearly all actives have a fitted effect of over 75% in size. Further: potency means the concentration at half of the fitted maximal effect. The method, boiled down: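 KB-8-5-11 cells, 500/well in DMEM + 10% FBS, given compounds in an 11-point series. Incubated 72 h at 37 °C. Viability by CellTiter-Glo luminescence. Confirmation also run with 1 uM tariquidar.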
Assay [10] can be described thus: SDT Cancer Cell Toxicity qHTS against the NCATS CANVASS Library (AID 1347365). Further: nearly all actives have a fitted effect of over 60% in size. Further: potency means the concentration at half of the fitted maximal effect. The method, boiled down: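 SDT dog glioma cells (500/well) exposed to an 11-point compound series for 72 hr at 37C, 5% CO2. Cytotoxicity read as ATP content by CellTiterGlo luminescence; bortezomib titration as control.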
Assay [11] is described as follows: G06 Cancer Cell Toxicity qHTS against the NCATS CANVASS Library (AID 1347368). Further: nearly all actives have a fitted effect of over 60% in size. Further: potency means the concentration at half of the fitted maximal effect. An outline of the steps:
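G06 dog glioma cells, 500 per well, exposed 72 hr at 37C, 5% CO2 to compounds in an 11-point series. Cytotoxicity read as ATP content by CellTiterGlo luminescence.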

The target in assay [12] is Nuclear receptor subfamily 1 group I member 3 (Homo sapiens) (UniProt Q14994). In words: qHTS for Constitutive Androstane Receptor (CAR) Antagonist screened against the NCATS CANVASS Library (AID 1347372). Further: potency means the concentration at half of the fitted maximal effect. The method, boiled down: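 HepG2-CYP2B6-hCAR double-stable cells plated, 4hr attach; cpd pin-transferred; CITCO 50 nM final; 24hr 37C/5% CO2; CellTiter-Fluor 1hr (fluorescence), then ONE-Glo luminescence.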

A short description of assay [13]: qHTS for Hypoxia signaling pathway (HIF-1) agonists against the NCATS CANVASS Library (AID 1347375). An outline of the steps: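 HRE-bla ME-180 cells (0.5% dialyzed FBS) were pre-incubated 5 hrs at 37C, then exposed to compounds in an 11-point series for 17 hrs. Read-out was CCF4-AM beta-lactamase FRET (460/530 nm emissions), with CellTiter-Glo viability in the same wells.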

Assay [14] in a line: DH5-alpha competent E. coli microbial cell viability qHTS against the NCATS CANVASS Library (AID 1347377). The settings on record: outcome: dose series up to 46.1 µM unless noted. An outline of the steps:
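DH5-alpha E. coli suspension was exposed to an 11-point compound series overnight at 37 °C. Viable cells quantified by ATP luminescence (BacTiter-Glo) after 20 min at room temperature.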

Assay [15] is described as follows: qHTS for Activators of p53 Stress Response Pathway screened against the NCATS CANVASS Library (AID 1347388). An outline of the steps:
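Beta-lactamase reporter driven by p53 response elements in HCT-116 cells, read as the 460 nm/530 nm emission ratio after CCF4 loading, following 16 h of exposure to an 11-point series. Cell viability was measured in the same wells by CellTiter-Glo luminescence.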

Assay [16] can be described thus: qHTS assay for small molecule disruptors of mitochondrial membrane potential screened against the NCATS CANVASS Library (AID 1347389). Further: nearly all actives have a fitted effect of over 60% in size. Further: potency means the concentration at half of the fitted maximal effect. An outline of the steps:
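HepG2 cells (2,000/well) plated overnight, then exposed to compounds in 11-point qHTS series for 1 h at 37C before 30 min Mito-MPS dye; depolarization read as fall in red aggregate (590 nm) to green monomer (535 nm) fluorescence.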

Assay [17] can be described thus: qHTS for activators of Nrf2/ARE signaling pathway screened against the NCATS CANVASS Library (AID 1347391). Further: nearly all actives have a fitted effect of over 60% in size. Further: potency means the concentration at half of the fitted maximal effect. The method, boiled down:
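ARE-bla HepG2 beta-lactamase reporter cells exposed to compounds for 16 h at 37C; CCF4 substrate 2 h, fluorescence at ex 405 nm, em 460/530 nm. Viability by CellTiter-Glo luminescence.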

Assay [18] is described as follows: qHTS for activators of dead-cell proteases activity screened against the NCATS CANVASS Library (AID 1347392).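 Further: luminescence from protease leaking out of membrane-damaged cells cleaving impermeant substrate; rising signal means more cytotoxicity.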 The method, boiled down:
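Compounds are pin-transferred onto attached HepG2 cells, giving 11 final concentrations. After 5 h at 37C, AAF-aminoluciferin reagent is added and luminescence is recorded at room temperature.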

A short description of assay [19]: qHTS for inhibitors of Wild type Zika virus screened against the NCATS CANVASS Library (AID 1347396). Further: potency means the concentration at half of the fitted maximal effect. An outline of the steps:
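Protection against wild-type Zika cytopathic effect is measured in African green monkey Vero 766 cells exposed to an 11-point compound series. Surviving cells are quantified by CellTiter Glo luminescence after 72 h.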

A short description of assay [20]: Redox Reaction Profiling qHTS: Assay Interference Panel against the NCATS CANVASS Library (AID 1347401). Further: potency means the concentration at half of the fitted maximal effect. An outline of the steps: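 Cell-free redox surrogate: 5 uM resazurin + 200 uM DTT, 50 mM HEPES pH 7.3/50 mM NaCl; cpds pinned, 11-pt qHTS; Ex525/Em598 read t0 and t=15 min, dark.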

Records with an inconclusive call do not appear. Activity calls are given as the source filed them. The call rests on the fitted dose curve; in most records, active means well fitted curve in the direction sought with a large enough effect; inconclusive means small, poorly fitted or top-dose-only effect, or another doubt; inactive means no such curve, though single readings can be large; an effect the other way counts as inactive or inconclusive.

Chain of Nuclear receptor subfamily 1 group I member 3 (Homo sapiens) (Q14994 whole entry, looked up): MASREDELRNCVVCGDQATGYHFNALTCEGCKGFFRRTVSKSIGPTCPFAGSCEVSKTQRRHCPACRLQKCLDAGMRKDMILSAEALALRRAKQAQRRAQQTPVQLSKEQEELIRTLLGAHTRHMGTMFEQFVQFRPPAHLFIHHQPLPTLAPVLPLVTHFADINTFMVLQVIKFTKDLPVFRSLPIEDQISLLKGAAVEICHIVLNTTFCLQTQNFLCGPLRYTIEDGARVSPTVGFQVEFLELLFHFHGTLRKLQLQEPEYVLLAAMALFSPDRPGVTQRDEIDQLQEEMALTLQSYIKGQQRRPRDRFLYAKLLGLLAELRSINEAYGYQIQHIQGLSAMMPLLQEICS

With `CN1C(=O)C2C(N=CN2C)N(C)C1=O` (centres undefined), the Potency result in [1], in assay [2], in assay [3], in [4], in assay [5] and in assay [6] was “inactive” each time. Besides, the Potency entry in assay [7], in assay [8], in assay [9], in assay [10], in assay [11] and in assay [12] was “inactive” in each case. Besides, the Potency result in assay [13], in assay [15], in [16], in [17], in assay [18] and in assay [19] was “inactive” throughout. For the same molecule, the Potency result in assay [20] is “inactive”. The molecule was classed as inactive in [14].

For the molecule `CCC[C@@H](C)/C=C(\C)[C@H](O)[C@H](C)/C=C/CC[C@@H](O)[C@H](C)[C@H](O)[C@H](C)[C@H](O)[C@H](C)[C@H]1O[C@H]([C@H](C)C(=O)O)CC[C@@H]1C`, the Potency in assay [1] is 6.21 µM (active); in assay [2], 4.21 µM (active); in assay [3], 2.11 µM (active); in [4], 5.94 µM (active); in assay [6], 13.3 µM (active); in assay [7] it was 14.8 µM (active). The results for the Potency in assay [9], in assay [10] and in [16] were 11.8 µM (active), 9.35 µM (active) and 20.9 µM (active), respectively. Besides, the Potency result in [8] and in [20] was “inactive” each time.

Take `C=C1C[C@@]23C=CC(=O)[C@@](C)(CCC(=O)Nc4c(O)ccc(C(=O)O)c4O)C2C[C@@H]1C(O)C3` (some centres undefined): in [1], the Potency is 44 µM (active). Also, the Potency result in assay [2], in assay [3], in [4], in assay [5], in assay [6] and in assay [7] was “inactive” each time. The Potency result in assay [9], in assay [10], in [11], in assay [12], in [13] and in assay [15] was “inactive” in each case. Besides, the Potency entry in assay [16], in assay [17], in assay [18] and in assay [19] was “inactive” throughout. In assay [14], the result was inactive.

Turning to `O=C1C[C@@H](c2ccc(O)c(-c3c(O)cc(O)c4c3O[C@H](c3ccc(O)cc3)CC4=O)c2)Oc2cc(O)cc(O)c21`, in [1], the Potency was 4.84 µM (active). For the same molecule, the Potency entry in assay [2], in assay [3], in assay [4], in [5], in [6] and in [7] was “inactive” each time. Further, the Potency entry in [8], in [9], in assay [10], in assay [11], in [12] and in [13] was “inactive” each time. Also, the Potency entry in [15], in assay [16], in [18], in assay [19] and in assay [20] was “inactive” each time. For the same molecule, in assay [14], the call was inactive.

In the case of `CN1C(=O)[C@]23SS[C@@]1(C)C(=O)N2[C@H]1Nc2ccccc2[C@]1(c1c[nH]c2ccccc12)[C@@H]3O`, the Potency in [1] was 49.3 µM (active); in [2], 0.668 µM (active); in [3], 0.237 µM (active); in assay [4], 0.941 µM (active); in assay [5], 0.132 µM (active); in assay [7] it was 0.743 µM (active). Also, the Potency in assay [9] is 2.35 µM (active); in [10], 0.743 µM (active); in assay [11], 0.296 µM (active); in [12], 10.5 µM (active); in assay [17] it was 1.86 µM (active); in assay [20] it was 24.1 µM (active). Besides, the Potency result in assay [13] and in assay [18] was “inactive” throughout. Besides, the call in assay [14] was inactive.

Turning to `CC(=O)O[C@@H]1C=C2C(=O)OC[C@]2(O)[C@@]2(C)CCCC(C)(C)[C@H]12`, the Potency in assay [1] was 19.6 µM (active); in assay [2], 6.68 µM (active); in [3], 5.3 µM (active); in [4], 8.38 µM (active); in [5], 1.32 µM (active); in [6] it was 21.1 µM (active). Also, the Potency in assay [7] was 8.33 µM (active); in assay [9] it was 18.7 µM (active); in [10], 13.2 µM (active); in assay [11], 10.5 µM (active); in assay [16], 18.6 µM (active); in [19], 26.1 µM (active). The Potency entry in assay [8], in [15], in assay [17] and in assay [20] was “inactive” in each case.

Source of the values: PubChem BioAssay (NCATS).
